Pf growth 48h – Primary qHTS for delayed death inhibitors of the malarial parasite plastid, 48 hour incubation; P. falciparum luciferase growth in erythrocytes, 48 h; Potency, µM (titrated, usually from 28.7 µM), usual class: inhibitors; hit rate 5.9% among 310,000
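Firefly luciferase activity from engineered P. falciparum reports growth; inhibitors lower the luminescent signal. Cultures contained 2% hematocrit erythrocytes at 0.1% final parasitemia.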
Shiga toxin inh – A qHTS for Small Molecule Inhibitors of Shiga Toxin; Vero cells, Shiga toxin protein synthesis inhibition reporter; inhibition, % at 38.7 µM; hit rate 9.2% among 290,000; in the data active = inhibition mostly above about 28%, no sharp cut-off; inactive = mostly below about 43%
Cycloheximide cs – Cycloheximide Counterscreen for Small Molecule Inhibitors of Shiga Toxin; cell reporter, cycloheximide protein synthesis inhibition counterscreen; hit rate 12% among 300,000; max response, %; in the data active = max response mostly above about 13%, no sharp cut-off; inactive = mostly below about 14%; note: read at 38.3 µM for the half of the compounds with a filed dose
FBPA Giardia inh – qHTS Assay for Inhibitors of Fructose-1,6-bisphosphate Aldolase from Giardia Lamblia; A8B2U2; purified Giardia FBPA; Potency, µM (series often up to 59.6 µM), hits mostly inhibitors; hit rate 0.71% among 290,000; note: nearly all actives have a fitted effect of over 55% in size
Target sequence (A8B2U2 whole entry, looked up): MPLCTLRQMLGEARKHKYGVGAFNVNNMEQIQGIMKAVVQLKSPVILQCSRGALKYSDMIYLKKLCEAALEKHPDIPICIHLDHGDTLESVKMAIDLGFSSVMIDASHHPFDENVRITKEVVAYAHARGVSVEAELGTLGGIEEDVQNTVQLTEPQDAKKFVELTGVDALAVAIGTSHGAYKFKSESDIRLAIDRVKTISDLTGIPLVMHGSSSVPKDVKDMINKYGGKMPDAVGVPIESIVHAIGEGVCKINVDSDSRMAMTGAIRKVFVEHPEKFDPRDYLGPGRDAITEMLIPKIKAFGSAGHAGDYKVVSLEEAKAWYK
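Giardia FBPA (40 nM reagent) was preincubated 10 min at RT with compound (up to 57.5 uM final), then substrate plus GAPDH/TPI/NAD/arsenate coupling system with diaphorase/resazurin was added; resorufin fluorescence (525/598 nm) was read after 20 min.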
Pf growth 96h – Primary qHTS for delayed death inhibitors of the malarial parasite plastid, 96 hour incubation. P. falciparum luciferase reporter growth, 96 h. hit rate 6.9% among 320,000. Potency, µM (top dose mostly 28.7 µM), hits mostly inhibitors
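Compounds incubated with erythrocytes infected by luciferase-expressing P. falciparum (2% hematocrit, 0.05% parasitemia final) for 96 hours, 37 C in 5% CO2. Growth inhibition scored as decreased luciferase luminescence.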
NS1 inh – qHTS Assay for Inhibitors of Influenza NS1 Protein Function; hit rate 0.4% among 270,000; Potency, µM (top dose mostly 46.1 µM); AID 2326, 2010; calls by dose curve; note: actives are rising curves; nearly all actives have a fitted effect of over 50% in size
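Recovery from NS1-induced slow growth read by OD600 in budding yeast switched to galactose assay medium (pH 6.0, -URA) at 1:100 dilution. Compound 23 nl per well; the matching strain lacking NS1 serves as control.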
Numbers stand for hits; i = inactive; ? = inconclusive; nt = not tested or not shown; [ ] = another dose, or the depositor's remark. Only some compounds are listed: those with a hit (about 21% of all), similar ones and a draw of the others. Unless noted, calls come from the whole dose curve; as a rule, active = well fitted curve in the direction sought with a large enough effect; inconclusive = small, poorly fitted or top-dose-only effect, or another doubt; inactive = no such curve, though single readings can be large; an effect the other way counts as inactive or inconclusive.

SMILES	Pf growth 48h	Shiga toxin inh	Cycloheximide cs	FBPA Giardia inh	Pf growth 96h	NS1 inh
CN(Cc1ccccc1)Cc1nc2c(c(=O)n(C)c(=O)n2C)n1CCCc1ccccc1	i	i	i	i	10µM	i
Cc1cc(NC(=O)c2cccs2)ncc1NC(=O)C(C)C	i	39	38	i	2.3µM	i
Cc1nn(-c2ccccc2)c(N)c1C1(O)C(=O)N(C(C)C)c2ccccc21 (centres undefined)	i	i	i	i	i	i
O=C1C(Cl)=C(N2CCCC2)C(=O)N1c1ccccc1F	i	nt	i	i	2.6µM	i
CCCCC(=O)NC(=S)Nc1cccc(Cl)c1N1CCCCC1	?	i	i	i	?	i
COc1ccccc1N1CCN(S(=O)(=O)CCNC(=O)C2CC2)CC1	i	nt	nt	nt	i	nt
COCCNc1nnnc2c1sc1nc(N3CCOCC3)c3c(c12)CCCC3	?	i	i	i	i	i
Cc1ccc(-c2noc(C3CCCN(C(=O)c4ccccc4Br)C3)n2)cc1 (centres undefined)	i	53.4	27.1	i	?	i
CCOC(=O)c1[nH]c2ccccc2c1NC(C)=O	i	i	i	i	i	i
CCC(=O)c1ccc(N2CCCC2)c(F)c1	i	47.6	28.2	i	i	i
C/C(=C(/CCOC(=O)C(C)C)SS/C(CCOC(=O)C(C)C)=C(\C)N(C=O)Cc1cnc(C)nc1N)N(C=O)Cc1cnc(C)nc1N	i	nt	nt	nt	?	nt
CCc1noc(C)c1C(=O)N1CCN(S(=O)(=O)c2ccccc2C(F)(F)F)CC1	?	nt	nt	nt	i	nt
C/C(=N\NC(=O)c1ccccc1F)c1cccc(NC(=O)c2ccc(C)cc2)c1	i	58	34	i	5.2µM	i
Cc1cc(NC(=O)c2ccccc2)ncc1NC(=O)c1cccs1	i	124	40	?	i	i
COc1ccccc1N1CCN(C(CNS(=O)(=O)c2cccs2)c2cccnc2)CC1 (centres undefined)	10µM	i	i	i	?	i
Cc1ccsc1CNS(=O)(=O)c1ccc(F)cc1	i	i	i	nt	i	i
CN(CCCN1CCOCC1)C(=O)c1cc(COc2cccc(C(F)(F)F)c2)on1	i	i	i	nt	i	i
O=C(c1cnc(N2CCN(c3ccccn3)CC2)c2ccccc12)N1CCN(c2cccc(Cl)c2)CC1	9.3µM	i	i	i	i	nt
CCCC(=O)c1ccc(N2CCCC2)c(F)c1	i	76.1	36.9	i	i	i
Cn1ncc(N=Cc2c(O)ccc3ccccc23)c1C(=O)Nc1cccc(Cl)c1	i	i	i	i	?	nt
CC(NC(=O)c1ccco1)C(c1cccs1)N1CCN(c2ccc(F)cc2)CC1 (centres undefined)	7.38µM	i	i	?	nt	i
COc1ccc(-c2c(-c3cc(OC)cc(OC)c3)n(C)c3ccc(Br)cc23)cc1	i	nt	nt	nt	i	nt
COc1ccc(NC(=O)C23CC4CC(C2)CC(c2ccc(C)cc2)(C4)C3)cc1	?	i	i	i	i	i
S=C(Cc1ccccc1)NCCc1ccccc1	i	nt	nt	nt	i	nt
CCCC(=O)Nc1ccc(C(=O)N/N=C/c2cccnc2)cc1	i	i	i	i	nt	i
SMILES	Pf growth 48h	Shiga toxin inh	Cycloheximide cs	FBPA Giardia inh	Pf growth 96h	NS1 inh
O=C(Nc1cccnc1)c1cc(-c2cccnc2)nc2ccc(Br)cc12	1.2µM	i	i	nt	1.2µM	i
CCOc1ccc(S(=O)(=O)Nc2cc(S(=O)(=O)N3CCOCC3)ccc2OC)cc1	i	nt	nt	nt	i	nt
O=C1CCCC(=O)N1c1ccc(Oc2ccc(Cl)cc2)cc1	i	41	22	i	i	i
COc1ccc(Cn2c(-c3ccc(OC)c(O)c3)nc3ccccc32)cc1O	i	75	27	i	i	i
Cc1noc(C)c1COC(=O)c1ccc(-c2nc3ccccc3s2)s1	i	73	18	i	?	i
CCCn1c2ccccc2c2cnn(CC(=O)NCCCN3CCN(c4ccccc4)CC3)c(=O)c21	i	i	i	i	0.33µM	i
CCNc1ncc2nc(C)c(=O)n(Cc3ccc(F)cc3)c2n1	nt	nt	nt	i	nt	nt
O=C(Oc1ccc(-c2ccccc2)cc1)N1CCCCC1	i	65	35	i	nt	i
O=[N+]([O-])c1ccc(/C=N/N2CCN(c3ccncc3S(=O)(=O)N3CCCCC3)CC2)cc1	?	i	i	i	4.15µM	i
CCCc1ccc(-c2cc(C(=O)N3CCN(c4ccccn4)CC3)c3ccccc3n2)cc1	i	i	49	i	5.2µM	i
NC(=O)CSc1nnc(-c2cccc(S(=O)(=O)N3CCOCC3)c2)n1C1CCCCCC1	nt	i	i	i	?	i
c1cncc(CSc2ccc(-c3cccnc3)nn2)c1	i	67	i	i	i	nt
